Screens deposited in PubChem by The Scripps Research Institute Molecular Screening Center.
MBD2 inh: MBD2-methylated oligo binding inhibition | TR-FRET, MBD2 binding to methylated oligonucleotide | 370,000 tested, 0.31% active | inhibition, % at 4.4 µM | Q9UBB5; in the data active = inhibition above about 13%
PLCg1 inh: PLC-gamma1 (human) inhibition, primary screen. P19174. inhibition, % at 12.2 µM. purified PLC-gamma1, fluorogenic substrate, fluorescence. 370,000 tested, 0.84% active; in the data active = inhibition above about 9.5%
PLCb3 inh: inhibitors of human phospholipase C beta3; Q01970; Purified PLC-beta3, fluorogenic substrate, fluorescence; inhibition, % at 12.2 µM; 370,000 tested, 0.18% active;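 note: 0% = median of compound wells on plate and 100% = full blocker control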
UHRF1 MBD2 ctr: UHRF1 methyl-DNA binding inhibition. Q96T88. UHRF1 binding to methylated oligo, TR-FRET. inhibition, % at 4.4 µM. 370,000 tested, 0.75% active; in the data active = inhibition above about 21%;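 note: UHRF1 SRA domain binding a hemimethylated CpG hairpin DNA probe; 0% = median of test compound wells and 100% = reference inhibitor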
Target sequence (Q96T88 whole entry, looked up, the tested form may be a part): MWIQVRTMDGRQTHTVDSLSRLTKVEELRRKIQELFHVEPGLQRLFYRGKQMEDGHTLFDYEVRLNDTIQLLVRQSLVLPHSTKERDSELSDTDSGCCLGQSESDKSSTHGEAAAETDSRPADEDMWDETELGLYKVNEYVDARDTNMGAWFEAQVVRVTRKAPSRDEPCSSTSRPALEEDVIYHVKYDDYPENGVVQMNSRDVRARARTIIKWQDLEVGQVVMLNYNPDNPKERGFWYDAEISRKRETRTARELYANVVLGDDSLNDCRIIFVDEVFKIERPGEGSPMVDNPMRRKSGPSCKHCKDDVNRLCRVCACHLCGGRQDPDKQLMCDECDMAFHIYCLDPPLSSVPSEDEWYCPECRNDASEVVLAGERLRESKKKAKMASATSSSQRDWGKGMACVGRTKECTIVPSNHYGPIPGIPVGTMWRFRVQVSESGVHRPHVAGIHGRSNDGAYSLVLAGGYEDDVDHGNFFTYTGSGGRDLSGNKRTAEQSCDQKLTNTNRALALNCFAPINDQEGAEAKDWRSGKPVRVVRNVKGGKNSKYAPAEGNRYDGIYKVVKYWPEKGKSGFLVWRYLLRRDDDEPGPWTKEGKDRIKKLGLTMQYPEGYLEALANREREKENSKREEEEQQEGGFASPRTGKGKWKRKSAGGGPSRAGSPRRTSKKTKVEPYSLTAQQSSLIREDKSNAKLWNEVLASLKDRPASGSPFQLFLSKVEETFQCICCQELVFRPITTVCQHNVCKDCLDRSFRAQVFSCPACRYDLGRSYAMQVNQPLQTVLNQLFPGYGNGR
LEDGF integ inh: blocks HIV-1 LEDGF/p75-dependent DNA integration. inhibition, % at 3.7 µM. 370,000 tested, 0.64% active. TR-FRET IN-LEDGF/p75 DNA integration, Eu/Cy5;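 active = inhibition above the screen-wide mean plus 3 SD, cut at about 13% in these data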;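 note: signal is the Cy5 over europium emission ratio at 671 and 618 nm; 0% = plate median of compound wells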
PLCg1 ctr: inhibits human PLC-gamma1 in PLC-beta3 counter-screen | AID 743258 | 3,300 tested, 3.1% active | shares compounds with PLCg1 inh | inhibition, % at 12.3 µM | purified PLC-gamma1, fluorogenic substrate, fluorescence; in the data active = inhibition above about 9.5%
PLCb3 confirm: confirmation of human PLC-beta3 inhibitors. shares compounds with PLCg1 inh. purified PLC-beta3, fluorogenic substrate fluorescence. inhibition, % at 12.3 µM. 3,300 tested, 1% active. AID 743261
* = called active by the depositor; x = no result given. Shown are actives, neighbours in structure and some others; about 2.4% of the full set was active somewhere. Cut-off read from the data, not from the text of the source, unless noted: active = inhibition above about 11%; inactive = the rest.

SMILES	MBD2 inh	PLCg1 inh	PLCb3 inh	UHRF1 MBD2 ctr	LEDGF integ inh	PLCg1 ctr	PLCb3 confirm
CCOC(=O)[C@H]1[C@H]2COc3ccccc3[C@@H]2N2C(=O)CNC(=O)[C@@]12C	-6	7	13*	3	-3	-9	-2
CCNC(=O)Nc1ccc2c(c1)C(=O)N(C)[C@H]1CC[C@H](CC(=O)N[C@H](C)c3ccccc3)O[C@@H]1CO2	10	9.5*	7	7	3	11*	12*
O=C(OC12CCCN(C1)/C(=C/c1cccc(Cl)c1)C2)c1ccccc1 (stereo not drawn)	3	1	-1	-1	-3	x	x
CCNC(=O)N(C)[C@H]1C[C@H]2c3[nH]c4cccc(-c5ccc6c(c5)OCO6)c4c3CCN2C[C@H]1[C@H](C)O	-6	-98	-120	0	-3	x	x
O=C1CCCN2N=C(SCC(=O)Nc3nccs3)SC2=N1	3	-1	4	0	3	x	x
Cc1ccc(C(C)C)c(OCC(=O)NS(=O)(=O)c2ccc(Cl)cc2)c1	-5	-4	-11	1	3	x	x
C=CCN1C(=O)[C@H](CC(=O)NCC2CCCCC2)[C@@]2(C(=O)OCC)CCCC=C12	-5	6	3	-2	8	x	x
COC(=O)[C@]12C[C@H](CC(=O)N3CCCC3)C(=O)N(Cc3ccco3)C1=C[C@H](C(C)(C)C)O[C@@H]2C	-1	1	2	1	1	x	x
O=C(COC(=O)c1c(Cl)cccc1Cl)Nc1cc(Cl)ccc1Oc1ccccc1	-2	11*	4	5	-4	-6	-6
CC(=O)N(C(C)=O)N1C(=O)C2C3c4ccccc4C(c4ccccc43)C2C1=O (stereo not drawn)	4	13*	12*	6	5	-3	1
CCOC(=O)c1c(C)[nH]c(C(=O)COC(=O)c2oc3ccccc3c2C)c1C	-1	10*	4	-2	-1	-5	-4
O=C1CN(C(=O)COC(=O)c2cccc(Br)c2)c2ccccc2N1	-5	14*	-10	2	7	-2	-1
Cc1ccccc1NS(=O)(=O)c1cc(C(=O)NCCSC2CCCCC2)ccc1C	2	4	3	0	-1	x	x
O=C(COC(=O)/C=C/c1ccco1)Nc1ncc(Cl)cc1Cl	-4	-15	-15	8	5	x	x
CC(=O)Nc1ccc(S(=O)(=O)NC2CC(=O)N(c3ccc(C)c(C)c3)C2)cc1 (stereo not drawn)	3	12*	-3	2	0	-2	0
O=C(c1cc(COc2ccc(-n3cncn3)cc2)on1)N1CCCC1	-4	14*	-2	6	1	1	2
CCCSc1nc(C)c(CC(=O)OCC)c(=O)[nH]1	6	9.7*	7	18	0	3	3
COc1ccc2oc(=O)cc(-c3cc4cccc(OC)c4o3)c2c1	-1	-8	-16	0	1	x	x
CC1=NN(c2ccc(N)cc2)C(=O)C1	-6	-6	-9	-1	2	x	x
COC(=O)[C@]12C[C@H](CC(=O)NCc3cccc(C(F)(F)F)c3)C(=O)N(Cc3ccco3)C1=C[C@H](C1CCCC1)O[C@@H]2C	6	2	0	0	2	x	x
Cc1cc2cc3c(cc2n2c(SCC(=O)Nc4nc(-c5ccccc5)cs4)nnc12)OCO3	-3	-19	-32	3	0	x	x
O=C(Nc1ccccc1Cl)c1ccn[nH]1	-1	1	4	-2	-3	x	x
Cc1ccc(C(=O)NC(=S)NCC2CCCO2)cc1[N+](=O)[O-] (stereo not drawn)	-5	0	1	2	0	x	x
Cc1ccc(C(=O)NCCN2C3=NC[C@@H](Cc4ccccc4)N3C[C@H]2Cc2ccc(O)cc2)cc1Br	1	9.9*	4	-2	-2	1	0
O=C(Nc1ccc(Cl)c(Cl)c1)C1CCCN1S(=O)(=O)c1cccc2cccnc12 (stereo not drawn)	-2	4	0	-2	-2	x	x
SMILES	MBD2 inh	PLCg1 inh	PLCb3 inh	UHRF1 MBD2 ctr	LEDGF integ inh	PLCg1 ctr	PLCb3 confirm
COCCCNC(=O)CS(=O)Cc1nc(-c2cccc(OC)c2)oc1C (stereo not drawn)	4	66*	4	0	-1	-4	-2
COc1ccc(NC(=O)C2CCCN2C(=O)OCc2ccccc2)cc1 (stereo not drawn)	-2	-1	-1	-1	3	x	x
COC(=O)[C@H](CC(C)C)N1Cc2nnn(Cc3ccccc3)c2-c2ccccc2S1(=O)=O	4	0	0	-2	4	x	x
O=C(CC1CCCC1)N1CC[C@H]2[C@H](CCCN2Cc2ccc(F)cc2)C1	0	3	3	1	1	x	x
COC(=O)[C@H](C(C)C)N1Cc2nnn(Cc3ccc(C)cc3)c2-c2ccccc2S1(=O)=O	1	-3	2	-1	-2	x	x
O=C(C[C@H]1C/C=C\CC[C@@H](Cc2ccc(F)cc2)C(=O)O[C@@H](c2ccccc2)CNC1=O)N[C@H](CO)Cc1ccccc1	-8	11*	8	7	-1	1	-1
Cc1ccc(NC(=O)C(C)Sc2nnc(-c3cccnc3)n2-c2ccccc2)cc1 (stereo not drawn)	-1	1	1	-2	-3	x	x
O=c1cc(-c2ccccc2)nc(Sc2ccc([N+](=O)[O-])cc2[N+](=O)[O-])[nH]1	-6	4	0	-1	-1	x	x
O=C(/C=C/c1ccc(O)c(O)c1)c1ccc(S(=O)(=O)N2CCCCCC2)cc1	-1	11*	7	7	6	-1	-2
COc1ccc2c(c(-c3ccccc3)cn2C)c1-c1ccccc1	4	-4	-9	0	0	x	x
Cc1nnc(SCC(=O)NC2CCCc3ccccc32)n1-c1ccccc1 (stereo not drawn)	1	11*	5	2	3	-6	-6
Cc1cc2c(c(=O)o1)[C@@]1(C(=O)N(C)c3ccc([N+](=O)[O-])cc31)C1=C(CCCC1=O)O2	-1	9.5*	10	3	5	-2	1
Cc1cc(C)c(NC(=O)COC(=O)c2cccc3c2C(=O)c2ccccc2C3=O)c(C)c1	0	4	3	1	-2	x	x
Cc1cc(C)c(CSc2nnnn2-c2ccc(C(=O)O)cc2)c(C)c1	3	12*	-2	7	7	-4	-5
COc1ccc(NC(=O)CSc2nnnn2-c2ccc(OC)cc2)cc1	-5	11*	1	7	0	0	2
CC(=O)c1c(C)nc2ccc([N+](=O)[O-])cc2c1-c1ccccc1	-6	14*	5	2	3	0	2
CCN(C)C1CN(Cc2cn(CCCOC)nn2)S(=O)(=O)C1 (stereo not drawn)	0	4	4	7	0	x	x
COc1cc(Cl)cc(C(c2c(C(=O)O)[nH]c3ccccc23)c2c(C(=O)O)[nH]c3ccccc23)c1O	-5	11*	-9	-1	6	8	-13
COc1cccc(N(C(=O)c2cnccn2)C(C(=O)NC2CCCCC2)c2ccc(Cl)cc2)c1 (stereo not drawn)	4	-1	-3	2	0	x	x
Cc1cc(/C=C(\C#N)C(=O)Nc2ccc(Cl)cc2)c(C)n1-c1ccc(N2CCOCC2)c([N+](=O)[O-])c1	-3	14*	7	3	1	3	4
COc1ccc(CNC(=O)c2cccc3c2C(=O)N(Cc2cccnc2)C3)cc1	0	3	3	0	1	x	x
